Bioassay records (PubChem BioAssay)
HSF1 inhib: HSF1 inhibitors in luciferase reporter cells, primary screen, cell-based, NIH3T3, luminescence; NIH3T3-HGL HSE-luciferase, MG132-induced, luminescence 8 h; stronger effect = lower value; activity change, negative = inhibition, % at 7.5 µM (by protocol); 300,000 tested, 0.77% active; AID 2098, 2009;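 active = more than half of replicate wells show activity change below -50%, luminescence cut by over half; inconclusive = some wells, but at most half, below -50%; inactive = no replicate well below -50%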;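 note: luciferase reports HSF-1 transcriptional activity via heat shock element; 0% = median of DMSO wells and -100% = zero luminescence signal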
HSF-1 act: HSF-1 activators, primary screen, NIH3T3-HGL cells, MG132 stress, luminescence, single point; activation, % at 9 µM; AID 504408, 2011; NIH3T3-HGL HSF-1 luciferase reporter, 8 h; 100% = twice DMSO control signal; 300,000 tested, 1.7% active;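 active = mean replicate activation of at least 50% with a set share of replicates each reaching 50%; inconclusive = only one of those two conditions met; inactive = mean below 50% and too few replicates reaching it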;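 note: 0% = median of the neutral control wells and 100% = twice that signal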
esBAF inh: Bmi1 luciferase reporter increase in mESCs, primary screen, esBAF inhibitor project, mouse ES cells, Bmi1 luciferase knock-in, single point | 24 h; 100% = twice the neutral-well signal | reporter increase, % at 12.5 µM | 350,000 tested, 2% active; in the data active = activation above about 40%; inconclusive = no clear call, values can overlap the other calls;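 note: 0% = median of the plate's neutral control wells and 100% = double that signal; a rise in the Bmi1 reporter signal indicates esBAF inhibition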
MITF TRPM1 HTS: activators of MITF-driven TRPM1 promoter reporter, primary screen, cell-based, SK-MEL-5, luciferase, single point. SK-MEL-5 TRPM1-promoter luciferase, 24 h; % of positive control, neutral wells = 0. activation, % at 12.5 µM. 300,000 tested, 0.75% active. AID 588334, 2011;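 active = mean activation of at least 80% with every replicate also reaching 80%; inconclusive = mean reaches 80% but some replicate falls short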;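 note: 0% = neutral control wells and 100% = parthenolide positive control wells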
Wnt bcat act: Wnt/beta-catenin pathway activators, primary screen, cell-based, plate reader, single point. AID 743398, 2014. activation, % at 9.35 µM. 300,000 tested, 1.2% active. Wnt/beta-catenin reporter cell assay, activator; in the data active = activation above about 30%, passing the limit was not always enough; inconclusive = no clear call, values can overlap the other calls;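 note: 0% = neutral control wells and 100% = positive control wells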
Active calls of the source: *; ? = inconclusive; nt = no result shown. Only some compounds are listed: those with a hit (about 3.8% of all), similar ones and a draw of the others.

SMILES	HSF1 inhib	HSF-1 act	esBAF inh	MITF TRPM1 HTS	Wnt bcat act
O=C(Nc1ccccc1C(F)(F)F)c1cc(-c2cccc(O)c2)on1	13	14	31	68	nt
CCCn1cnc2cc(NCc3ccccc3O)ccc21	-9	-1	57*	30	8
C[C@H](CO)N1C[C@H](C)[C@H](CN(C)Cc2ccc(C(=O)O)cc2)Oc2ccc(NS(=O)(=O)c3ccccc3)cc2C1=O	nt	nt	2	nt	nt
CCC1CCCCN1CCCNC(=O)CSc1nc2nc(C)c(Cc3ccc(C)cc3)c(C)n2n1 (stereo not given)	-66*	-75	3	16	-1
C[C@H](CO)N1C[C@H](C)[C@@H](CN(C)S(=O)(=O)c2cn(C)cn2)Oc2ccc(NC(=O)CCCCCC(=O)Nc3ccccc3N)cc2CC1=O	nt	nt	1	nt	nt
CN(C)/C=C/C(=O)c1ccc(Cl)cc1	8	22	21	nt	2
CCC(=O)c1ccc(O)cc1	6	7	-3	0	2
Cc1sc(NC(=O)CSc2nnc(-c3ccccc3)o2)c(C#N)c1C	27	43	12	nt	nt
CCCS(=O)(=O)N1CCC(C(=O)N2CCC(Cc3ccccc3)CC2)CC1	-2	0	-3	-1	nt
CCCNC(=O)N1C[C@@H](O)COC[C@@H]2O[C@@H](CC(=O)NCCCN3CCOCC3)CC[C@H]21	nt	nt	-2	nt	nt
CC(=O)Nc1cc2c(cc1Cl)-c1ccccc1C2	nt	nt	52*	19	0
C=CCN1C(=O)NC(c2ccccc2)(C(F)(F)F)S/C1=C(\C#N)c1nnc(N2CCOCC2)n1-c1ccccc1 (stereo not given)	37	83*	nt	-16	-1
Nc1cccn2c(-c3ccc(Cl)cc3)cnc12	5	22	nt	7	-2
COc1ccc(NC(=O)Nc2ccc3c(c2)CC(=O)N([C@H](C)CO)C[C@@H](C)[C@@H](CN(C)C(=O)NC(C)C)O3)cc1	nt	nt	5	nt	nt
O=C(N[C@H]1CC[C@@H](CCNC(=O)c2ccccc2F)O[C@H]1CO)c1ccc2c(c1)OCO2	nt	nt	-1	nt	nt
COc1cc(NC(=O)c2ccc3c(c2)OCO3)ccc1NC(=O)C(C)C	-4	-3	52*	nt	1
COC(=O)c1sccc1NC(=O)Nc1cccc(C(C)=O)c1	nt	nt	1	1	-1
C[C@@H]1CN([C@@H](C)CO)C(=O)c2cc(NS(=O)(=O)c3ccc(F)cc3)ccc2O[C@@H](C)CCCCO[C@H]1CN(C)Cc1ccncc1	nt	nt	6	nt	nt
Cc1ccc(SCC(=O)N/N=C/c2ccco2)cc1	16	59*	1	nt	2
COc1ccccc1Cc1c(-c2ccccc2)nc2ccc(Br)cn12	nt	nt	52*	nt	1
O=C(COC(=O)C1=COCCO1)Nc1cc(Cl)c(Cl)cc1Cl	nt	nt	-4	7	45*
CCCNC(=O)C[C@@H]1C[C@@H]2c3cc(NC(=O)C4CCC4)ccc3O[C@@H]2[C@@H](CO)O1	nt	nt	-5	nt	nt
CC(=O)Nc1ccc(SCC(=O)c2cc(C)n(-c3ccccc3F)c2C)cc1	-68*	-71	nt	10	-11
Cn1c2ccccc2c2cc([N+](=O)[O-])ccc21	-6	17	4	nt	3
Cc1cccc(C#CC2=CC(=O)CC(C)(C)C2)c1	nt	nt	31	nt	-2
SMILES	HSF1 inhib	HSF-1 act	esBAF inh	MITF TRPM1 HTS	Wnt bcat act
Nc1cnc(Nc2ccc(Br)cc2)nc1N	1	16	53*	72	2
O=C(Nc1nc(-c2ccccn2)cs1)C12CC3CC(CC(O)(C3)C1)C2	8	14	nt	41	40*
Cc1ccc(C(=O)NNC(=O)c2cccc(C)c2)cc1	-5	-13	41*	41	nt
Cc1ccc(NC(=S)NC(=O)C2CCC2)cc1C	-59*	-64	84*	113*	22
O=C(Nc1ccc(O)c2c(=O)cc(-c3ccccc3Cl)oc12)c1ccc(Cl)c(Cl)c1	3	13	51*	-5	-6
Cc1nc(C(=O)NNC(=O)c2cccc(Cl)c2)c(C(F)(F)F)o1	-71*	-77	nt	nt	-2
c1ccc(SCc2nc(-c3ccccn3)no2)cc1	40	?	26	83*	nt
O=C(C[C@@H]1CC[C@H]2[C@@H](COC[C@H](O)CN2C(=O)c2ccccc2)O1)Nc1ccccc1	nt	nt	5	nt	nt
COc1cccc(CNc2ccccn2)c1O	9	37	33	nt	6
Cc1ccc(C)c(NC2CCCCC2NS(=O)(=O)c2ccccc2)c1 (stereo not given)	68	83*	-14	-7	-3
O=C(NC1CCC1)[C@@H]1[C@@H](CO)[C@@H]2Cn3c(ccc(C4=CCCC4)c3=O)[C@H]1N2C(=O)c1ccccc1	nt	nt	-5	nt	nt
CC(C)NC(=O)N(C)C[C@H]1Oc2c(NC(=O)C3CCCCC3)cccc2C(=O)N([C@@H](C)CO)C[C@@H]1C	nt	nt	-4	nt	nt
CCc1cc(C(=O)Nc2ncccc2O)sc1C	23	42	nt	2	37*
Cc1ccc(N2C(=O)NC(NS(=O)(=O)c3ccc(C)cc3)(C(F)(F)F)C2=O)cc1 (stereo not given)	7	-3	2	4	2
COc1ccc(C(C)=O)cc1OCc1ccccc1	nt	nt	0	nt	0
Cc1cc(O)ccc1N/C=C/c1onc(C)c1[N+](=O)[O-]	1	1	nt	26	60*
O=C(NCC(c1ccco1)N1CCOCC1)c1c(F)cccc1F (stereo not given)	2	-2	nt	-3	0
CCOC(=O)C1=C(CP(=O)(c2ccccc2)c2ccccc2)NC(=O)NC1c1ccc(OC)cc1 (stereo not given)	-2	-9	nt	-10	84*
O=C(NCCc1ccccc1)c1ccc(Br)o1	21	35	49*	?	25
O=C(NCCc1ccccn1)c1ccc2nc(Cc3ccccc3F)oc2c1	14	33	72*	54	16
C[C@H](CO)N1C[C@H](C)[C@H](CN(C)Cc2ccc3c(c2)OCO3)Oc2ccc(NC(=O)Cn3cnnn3)cc2C1=O	nt	nt	-2	nt	nt
O=C(c1ccc(-c2ccccc2)cc1)N1CCN(c2ccccc2)CC1	18	30	51*	73	12
O=c1ccnc(SCn2nnc3ccccc3c2=O)[nH]1	3	-10	nt	-6	nt
C[C@H](CO)N1C[C@H](C)[C@@H](CN(C)S(C)(=O)=O)Oc2ccc(NC(=O)Cn3cnnn3)cc2CC1=O	nt	nt	-3	nt	nt
COc1ccc(NC(=O)Nc2cc(C)ccn2)cc1	nt	nt	-67	9	44*
CCOC(=O)c1c(S(=O)(=O)N2CCCCC2C)c(C)n(C)c1C (stereo not given)	-88*	-91	-8	-13	3
CCc1ccccc1NS(=O)(=O)c1cc2c3c(c1)CCN3C(=O)CC2	21	62*	-1	-2	-4
COc1ccc2c(-c3cc4ccc(OCc5ccc(F)cc5)cc4oc3=O)cc(=O)oc2c1	8	31	nt	-26	nt
